14 compounds from PubChem BioAssay (NCATS) can be followed below.

Inconclusive results are not listed. Calls of active or inactive are those of the source. Unless noted, calls come from the whole dose curve; as a rule, active = well fitted curve in the direction sought with a large enough effect; inconclusive = small, poorly fitted or top-dose-only effect, or another doubt; inactive = no such curve, though single readings can be large; an effect the other way counts as inactive or inconclusive.

Test [1] is described as follows: A High-Content qHTS Against Drug Library for the Identification of Small Molecules that Inhibit DYT1 Early Onset Primary Dystonia-Associated Cell Pathology (AID 1645839; calls by dose curve; note: series mostly up to about 46 µM). The method, boiled down:
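In this high-content image screen, delE TorsinA mislocalization in inducible Flp-In 293 cells is scored as %pathology, with cell count serving as the counterscreen. Compound exposure lasts 48 h under tetracycline induction in reduced-serum medium.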

The target in test [2] is Cytochrome P450 2C9 (Homo sapiens) (UniProt P11712). Description: Cytochrome P450 family 2 subfamily C member 9 (CYP2C9) small molecule antagonists: luciferase biochemical (cell-free) qHTS assay (AID 1645842; active = well fitted curve in the direction sought with a large enough effect in the repeat runs; an effect the other way counts as inactive or inconclusive; note: nearly all actives have a fitted effect of over 55% in size; note: potency is the fitted concentration of half-maximal effect). The method, boiled down:
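Luminescence, after 20 min with luciferin detection reagent, reflected CYP2C9 turnover during a 1 h NADPH-driven reaction at 37C. Enzyme-substrate mix contained 0.4% bovine serum albumin and was preincubated with compound 10 min at room temperature.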

Test [3] has as its target Cytochrome P450 2D6 (Homo sapiens) (UniProt P10635). As to the kind of experiment: Cytochrome P450 family 2 subfamily D member 6 (CYP2D6) small molecule antagonists: luciferase biochemical (cell-free) qHTS assay (AID 1645840; active = well fitted curve in the direction sought with a large enough effect in the repeat runs; an effect the other way counts as inactive or inconclusive; note: nearly all actives have a fitted effect of over 55% in size; note: potency is the fitted concentration of half-maximal effect). In outline: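 P450-Glo luminescent screen: recombinant CYP2D6 enzyme–proluciferin substrate mix preincubated with compound 10 min at room temperature, then NADPH regeneration added for 1 h at room temperature. Detection reagent added for 20 min; luciferin light read as relative luminescence units.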

The nature of test [4]: Primary qHTS for inhibitors of nuclear receptor binding SET domain protein 2 (NSD2) in an isogenic RCH-ACV NSD2 p.E1099K mutant (9B) (AID 1645876). Note: nearly all actives have a fitted effect of over 70% in size. Note: potency is the fitted concentration of half-maximal effect.
The nature of test [5]: Primary qHTS for inhibitors of nuclear receptor binding SET domain protein 2 (NSD2) in an RCH-ACV wild type WT cells (2C) (AID 1645877). Note: nearly all actives have a fitted effect of over 70% in size. Note: potency is the fitted concentration of half-maximal effect.
Test [6] is described as follows: Viability counterscreen for antagonist of constitutive androstane receptor (CAR) against the NCATS DSHEA and TCM libraries (AID 1794837).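 Note: compound exposure lasted 24 h before viability reading.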 The method, boiled down: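 HepG2-CYP2B6-hCAR cells, 2,500/well, were exposed 24 hr at 37C to substances together with 48 uM CITCO (final). Viability was read as CellTiter-Fluor fluorescence (Ex/Em 405/540 nm) after 1 hr.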
Test [7] addresses Cytochrome P450 3A4 (Homo sapiens) (UniProt P08684). As to the kind of experiment: Cytochrome P450 family 3 subfamily A member 4 (CYP3A4) small molecule antagonists: luciferase qHTS assay (AID 1645841; active = well fitted curve in the direction sought with a large enough effect in the repeat runs; an effect the other way counts as inactive or inconclusive; note: nearly all actives have a fitted effect of over 45% in size). In outline:
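Luminescent CYP3A4 activity readout: compounds plus enzyme-substrate mix 10 min at room temperature, reaction started with NADPH regenerating system for 1 h, stopped with detection reagent, read after 20 min. Ketoconazole served as control.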

For test [8], the target named is Rap guanine nucleotide exchange factor 3 (Homo sapiens) (UniProt O95398). Description: Confirmatory qHTS for antagonist of cAMP-regulated guanine nucleotide exchange factor 3 (EPAC1) (AID 1645880). Note: nearly all actives have a fitted effect of over 55% in size. The method, boiled down:
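Nucleotide exchange uses 100 nM EPAC1, 250 nM RAP1B-BODIPY-GDP and 50 uM GDP, with compounds in a concentration-titration series. After 5 min at room temperature, fluorescence (480 nm ex/540 nm em) is read every 5 min for 30 min. Data are normalized to control ATA and DMSO.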

The target is the same in test [9]. Description: Confirmatory qHTS for agonist of cAMP-regulated guanine nucleotide exchange factor 3 (EPAC1) (AID 1645881).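 Note: EPAC1 catalysed release of BODIPY-GDP from Rap1B seen as fluorescence loss; nearly all actives have a fitted effect of over 75% in size.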
For test [10], the target named is Rap guanine nucleotide exchange factor 4 (Homo sapiens) (UniProt Q8WZA2). Description: Confirmatory qHTS for agonist of cAMP-regulated guanine nucleotide exchange factor 4 (EPAC2) (AID 1645884).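 Note: nucleotide exchange releases bodipy-GDP from Rap1 and this lowers its fluorescence; nearly all actives have a fitted effect of over 65% in size.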
Test [11] has the same target. Description: Confirmatory qHTS for antagonist of cAMP-regulated guanine nucleotide exchange factor 4 (EPAC2) (AID 1645885). Note: nearly all actives have a fitted effect of over 25% in size.

Cytochrome P450 2D6 (Homo sapiens), sequence (P10635 whole entry, looked up): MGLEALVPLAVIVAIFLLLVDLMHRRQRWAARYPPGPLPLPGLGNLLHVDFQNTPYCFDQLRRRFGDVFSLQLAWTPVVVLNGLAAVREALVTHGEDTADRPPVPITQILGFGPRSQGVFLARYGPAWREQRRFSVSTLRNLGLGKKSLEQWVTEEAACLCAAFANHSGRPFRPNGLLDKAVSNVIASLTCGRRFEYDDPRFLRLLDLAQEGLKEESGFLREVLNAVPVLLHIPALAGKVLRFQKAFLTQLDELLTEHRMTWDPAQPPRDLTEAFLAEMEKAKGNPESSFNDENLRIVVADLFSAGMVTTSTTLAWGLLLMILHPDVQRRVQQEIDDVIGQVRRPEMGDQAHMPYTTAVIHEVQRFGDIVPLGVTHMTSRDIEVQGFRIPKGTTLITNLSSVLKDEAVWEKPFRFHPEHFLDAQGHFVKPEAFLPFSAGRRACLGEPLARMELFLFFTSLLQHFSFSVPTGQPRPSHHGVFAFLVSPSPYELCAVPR
Cytochrome P450 2C9 (Homo sapiens), sequence (P11712 whole entry, looked up): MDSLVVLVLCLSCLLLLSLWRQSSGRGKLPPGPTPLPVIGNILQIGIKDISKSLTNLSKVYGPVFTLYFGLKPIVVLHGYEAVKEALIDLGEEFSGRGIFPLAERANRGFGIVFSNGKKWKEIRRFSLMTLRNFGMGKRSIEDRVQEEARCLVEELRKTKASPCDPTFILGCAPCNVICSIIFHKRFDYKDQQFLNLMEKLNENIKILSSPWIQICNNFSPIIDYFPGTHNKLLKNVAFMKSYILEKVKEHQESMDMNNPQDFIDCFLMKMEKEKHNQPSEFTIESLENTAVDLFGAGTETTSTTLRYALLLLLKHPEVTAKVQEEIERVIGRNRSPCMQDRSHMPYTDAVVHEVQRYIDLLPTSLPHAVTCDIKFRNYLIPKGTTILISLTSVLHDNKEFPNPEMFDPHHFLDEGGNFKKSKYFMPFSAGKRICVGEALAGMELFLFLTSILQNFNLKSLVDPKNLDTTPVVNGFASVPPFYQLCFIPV
Rap guanine nucleotide exchange factor 4 (Homo sapiens), sequence (Q8WZA2 whole entry, looked up): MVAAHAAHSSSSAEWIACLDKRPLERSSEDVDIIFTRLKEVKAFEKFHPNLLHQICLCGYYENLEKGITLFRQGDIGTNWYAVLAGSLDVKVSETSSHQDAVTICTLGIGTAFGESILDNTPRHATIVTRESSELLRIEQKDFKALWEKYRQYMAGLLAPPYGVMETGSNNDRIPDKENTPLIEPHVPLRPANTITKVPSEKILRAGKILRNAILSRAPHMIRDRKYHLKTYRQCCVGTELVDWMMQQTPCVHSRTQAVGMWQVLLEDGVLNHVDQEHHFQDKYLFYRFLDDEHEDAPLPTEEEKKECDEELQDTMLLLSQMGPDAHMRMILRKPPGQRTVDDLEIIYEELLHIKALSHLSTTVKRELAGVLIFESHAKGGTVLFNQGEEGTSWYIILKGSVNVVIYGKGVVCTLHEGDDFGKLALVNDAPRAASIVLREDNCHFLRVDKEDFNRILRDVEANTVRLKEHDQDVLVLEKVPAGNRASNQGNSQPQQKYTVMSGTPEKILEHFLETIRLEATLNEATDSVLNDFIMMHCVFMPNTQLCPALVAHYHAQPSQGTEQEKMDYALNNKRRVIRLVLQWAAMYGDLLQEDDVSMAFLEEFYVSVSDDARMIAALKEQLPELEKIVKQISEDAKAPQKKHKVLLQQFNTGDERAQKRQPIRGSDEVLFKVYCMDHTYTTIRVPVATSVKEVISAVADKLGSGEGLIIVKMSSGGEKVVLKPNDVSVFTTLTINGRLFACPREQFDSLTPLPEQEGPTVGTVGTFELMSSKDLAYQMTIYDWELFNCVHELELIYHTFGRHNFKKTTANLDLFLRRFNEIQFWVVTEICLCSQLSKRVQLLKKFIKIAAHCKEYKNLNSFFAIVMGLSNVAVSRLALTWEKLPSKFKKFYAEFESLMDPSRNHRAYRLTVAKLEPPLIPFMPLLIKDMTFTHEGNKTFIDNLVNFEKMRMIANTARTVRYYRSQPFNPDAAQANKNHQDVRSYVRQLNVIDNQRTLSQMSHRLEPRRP
Rap guanine nucleotide exchange factor 3 (Homo sapiens), sequence (O95398 whole entry, looked up): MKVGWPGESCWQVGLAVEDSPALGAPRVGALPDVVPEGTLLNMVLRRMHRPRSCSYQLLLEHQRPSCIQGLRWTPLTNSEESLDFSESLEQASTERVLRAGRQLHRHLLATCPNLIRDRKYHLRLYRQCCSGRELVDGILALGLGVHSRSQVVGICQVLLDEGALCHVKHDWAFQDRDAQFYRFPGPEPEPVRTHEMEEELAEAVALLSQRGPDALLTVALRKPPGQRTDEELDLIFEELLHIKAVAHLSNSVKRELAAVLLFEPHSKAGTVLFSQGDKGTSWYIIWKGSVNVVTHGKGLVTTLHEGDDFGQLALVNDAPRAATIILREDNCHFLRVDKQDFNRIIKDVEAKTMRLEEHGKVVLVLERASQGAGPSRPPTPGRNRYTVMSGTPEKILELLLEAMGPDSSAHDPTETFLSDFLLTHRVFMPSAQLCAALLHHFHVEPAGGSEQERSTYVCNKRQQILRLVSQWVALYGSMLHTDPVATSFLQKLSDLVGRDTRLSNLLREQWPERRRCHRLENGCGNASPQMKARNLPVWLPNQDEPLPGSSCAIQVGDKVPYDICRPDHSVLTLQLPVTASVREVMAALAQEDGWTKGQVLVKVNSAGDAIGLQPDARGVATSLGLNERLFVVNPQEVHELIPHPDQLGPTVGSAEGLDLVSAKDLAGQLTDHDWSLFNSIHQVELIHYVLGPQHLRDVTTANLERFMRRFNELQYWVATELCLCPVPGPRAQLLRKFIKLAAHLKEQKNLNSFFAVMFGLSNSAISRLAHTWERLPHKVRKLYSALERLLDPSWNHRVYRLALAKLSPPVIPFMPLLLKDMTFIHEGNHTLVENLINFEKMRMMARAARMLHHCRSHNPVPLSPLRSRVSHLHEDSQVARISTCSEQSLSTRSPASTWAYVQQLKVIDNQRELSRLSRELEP
Cytochrome P450 3A4 (Homo sapiens), sequence (P08684 whole entry, looked up): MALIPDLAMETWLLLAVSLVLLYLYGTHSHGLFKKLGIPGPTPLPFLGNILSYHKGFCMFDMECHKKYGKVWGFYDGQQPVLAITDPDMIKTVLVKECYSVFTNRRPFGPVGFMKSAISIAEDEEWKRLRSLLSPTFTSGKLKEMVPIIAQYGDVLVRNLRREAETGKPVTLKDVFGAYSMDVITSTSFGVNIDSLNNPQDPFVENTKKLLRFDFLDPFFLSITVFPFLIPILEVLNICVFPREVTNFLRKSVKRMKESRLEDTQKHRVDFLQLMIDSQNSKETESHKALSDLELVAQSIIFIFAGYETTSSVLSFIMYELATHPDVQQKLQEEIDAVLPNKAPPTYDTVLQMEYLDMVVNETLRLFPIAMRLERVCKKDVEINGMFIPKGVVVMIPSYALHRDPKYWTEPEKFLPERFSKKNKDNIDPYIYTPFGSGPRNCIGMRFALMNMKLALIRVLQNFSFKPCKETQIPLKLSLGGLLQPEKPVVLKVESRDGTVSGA

For the compound `C[C@@H]1C[C@H]2[C@@H]3C[C@H](F)C4=CC(=O)C(Cl)=C[C@]4(C)[C@@]3(F)[C@@H](O)C[C@]2(C)[C@@]1(O)C(=O)CO`, the Potency entry in test [1] and in test [2] was “inactive” in each case.

As to `CCCCc1nc(Cl)c(CO)n1Cc1ccc(-c2ccccc2-c2nn[nH]n2)cc1`, the Potency entry in test [1], in test [3], in test [4] and in [5] was “inactive” throughout. In [2], the Potency was 2.68 µM (active).

Take `Nc1nc2ncc(CNc3ccc(C(=O)N[C@@H](CCC(=O)O)C(=O)O)cc3)nc2c(=O)[nH]1`: the Potency entry in [1], in [3], in [2], in [4] and in test [5] was “inactive” in each case. In addition, the result in test [6] was inactive.

As to `CN(C/C=C/c1ccccc1)Cc1cccc2ccccc12`, in [3], the Potency is 0.347 µM (active). For the same compound, the compound was classed as inactive in [7].

In the case of `Cc1c(C)n(CCN(C)C)c2ccc(C(=O)OCCN(C)C)cc12`, the Potency result in test [3] and in test [2] was “inactive” in each case.

As to `CCN(CC)CCOC(=O)C(c1ccccc1)C1CCCCC1` (stereo not given), the Potency in [3] is 3.09 µM (active).

With `CC(Cc1ccccc1)(NC(=O)CN)c1ccccc1` (stereo not given), the Potency result in test [1], in test [4] and in test [5] was “inactive” each time.

With `O=C(O)CCCCC(=O)O`, the Potency entry in [1], in test [2], in test [4] and in test [5] was “inactive” in each case.

For `N[C@H](Cc1c[nH]c2ccccc12)C(=O)O`, the Potency entry in test [1], in [4] and in test [5] was “inactive” each time.

Take `CCOC(=O)n1ccn(C)c1=S`: the Potency entry in test [3] and in test [2] was “inactive” throughout.

As for `CN(C)/N=N/c1nc[nH]c1C(N)=O`, the Potency entry in test [1], in [4] and in test [5] was “inactive” throughout.

Consider `Oc1ccc(Cl)c2cccnc12`, for which the Potency result in [3] and in test [2] was “inactive” in each case.

Take `CCCCCCCCCCOCC(O)CN` (stereo not given): the figures for the Potency in test [3] and in test [2] were 4.83 µM (active) and 10.8 µM (active), respectively.

For `CC(=O)Oc1ccc2c(c1)CC[C@@H]1[C@@H]2CC[C@]2(C)[C@@H](O)CC[C@@H]12`, the Potency result in test [1], in test [2], in [8], in test [10] and in test [11] was “inactive” in each case. Further, the results for the Potency in test [4] and in [5] were 13.3 µM (active) and 8.41 µM (active), respectively. Also, in test [9], the outcome was inactive.
